Several values for one entry are separate records, joined by “and”; a condition that tells them apart may be missing. Identical values can stand only once. Records with an inconclusive call do not appear. Where a call stands in place of a potency, no number is given. Where a structure was tested more than once in an assay, its records may differ in their call. Activity calls are given as the source filed them. Calls follow the shape of the dose curve; as a rule, active = well fitted inhibition curve with a large enough effect in the signal ratio in the repeat runs (not every such curve was filed as active); inconclusive = weak or mixed curves; inactive = flat fitted curve, though single readings scatter; the % refers to the signal ratio.
The compounds below were run against Progesterone receptor (Homo sapiens) (UniProt P06401) (assay: qHTS assay to identify small molecule antagonists of the progesterone receptor (PR) signaling pathway (AID 1346795)). Details: PR-UAS-bla HEK293T, beta-lactamase FRET ratio, 16 h; series mostly up to 92.4 µM; activity change, negative = inhibition: at the top concentration.
Sequence of Progesterone receptor (Homo sapiens) (P06401 whole entry, looked up): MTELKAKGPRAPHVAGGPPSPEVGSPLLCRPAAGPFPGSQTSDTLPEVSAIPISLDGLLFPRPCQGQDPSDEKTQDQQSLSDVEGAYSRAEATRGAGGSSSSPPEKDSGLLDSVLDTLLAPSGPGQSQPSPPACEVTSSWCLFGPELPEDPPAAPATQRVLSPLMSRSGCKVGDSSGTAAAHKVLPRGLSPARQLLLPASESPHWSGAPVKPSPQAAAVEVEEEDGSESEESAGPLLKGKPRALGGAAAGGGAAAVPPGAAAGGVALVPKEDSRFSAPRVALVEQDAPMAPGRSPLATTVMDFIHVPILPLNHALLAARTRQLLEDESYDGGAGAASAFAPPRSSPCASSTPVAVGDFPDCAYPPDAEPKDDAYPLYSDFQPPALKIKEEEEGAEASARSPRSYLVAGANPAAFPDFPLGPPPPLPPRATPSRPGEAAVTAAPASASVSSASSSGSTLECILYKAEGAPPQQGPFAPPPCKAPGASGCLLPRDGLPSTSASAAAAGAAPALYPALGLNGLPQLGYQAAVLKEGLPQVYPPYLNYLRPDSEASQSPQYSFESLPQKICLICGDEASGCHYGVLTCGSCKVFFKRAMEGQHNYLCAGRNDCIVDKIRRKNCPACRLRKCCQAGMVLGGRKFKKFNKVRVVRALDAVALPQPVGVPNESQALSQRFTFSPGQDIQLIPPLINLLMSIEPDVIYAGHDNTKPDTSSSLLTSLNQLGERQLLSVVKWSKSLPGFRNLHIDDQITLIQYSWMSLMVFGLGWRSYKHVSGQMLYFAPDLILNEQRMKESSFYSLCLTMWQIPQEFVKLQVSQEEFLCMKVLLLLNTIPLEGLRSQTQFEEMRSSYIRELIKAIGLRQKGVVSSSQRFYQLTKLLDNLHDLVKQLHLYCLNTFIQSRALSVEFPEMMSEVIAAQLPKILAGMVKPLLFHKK
From the text: National Center for Advancing Translational Sciences [NCATS]
NIH Chemical Genomics Center [NCGC]
U.S. Environmental Protection Agency [EPA]
National Institutes of Environmental Health Sciences [NIEHS]
National Toxicology Program [NTP]
U.S. Food and Drug Administration [FDA]
Progesterone receptor (PR), a nuclear hormone receptor, plays an important role in development, metabolic homeostasis and reproduction. […] Endocrine disrupting chemicals (EDCs) and their interactions with steroid hormone receptors like PR causes disruption of normal endocrine function. To identify the compounds that inhibit PR signaling, a PR-UAS-bla GripTite cell line i.e. PR-UAS-bla HEK293T (Invitrogen, Carlsbad, CA, USA) containing a beta-lactamase reporter gene under the control of an Upstream Activator Sequence (UAS) was used to screen Tox21 10K compound library.
Tox21 Assay Protocol Summary:
PR-UAS-bla HEK293T cells were dispensed at 3,000 cells/4 uL of assay medium containing 2% charcoal stripped FBS per well into black wall/clear-bottom 1536-well plates using a Multidrop Combi (ThermoFisher Scientific, Waltham, MA) dispenser. After the assay plates were incubated at a 37C and 5% CO2 for 6 hr, 23 nL of compounds dissolved in DMSO, positive controls or DMSO only was transferred to the assay plate by a Pintool station (Kalypsys, San Diego, CA), followed by addition of 1 uL (1nM as final concentration) of Promegestone (R5020) in assay medium using a BioRAPTR FRD (Flying Reagent Dispenser, Aurora Discovery, San Diego, CA). The plates were incubated at 37C and 5% CO2 for 16 hr. Then 1 uL of LiveBLAzer B/G FRET substrate was added using a FRD. After the plates were incubated at room temperature for 2 hours, fluorescence intensity was measured by an Envision plate reader (PerkinElmer, Shelton, CT).
`NC=O` was tested, and the Potency was “inactive”. For `c1ccc(Nc2ccccc2)cc1`, the Potency was 48.5 µM (active) and inactive. In the case of `OC[C@H]1O[C@@H]2O[C@H]3[C@H](O)[C@@H](O)[C@@H](O[C@H]4[C@H](O)[C@@H](O)[C@@H](O[C@H]5[C@H](O)[C@@H](O)[C@@H](O[C@H]6[C@H](O)[C@@H](O)[C@@H](O[C@H]7[C@H](O)[C@@H](O)[C@@H](O[C@H]8[C@H](O)[C@@H](O)[C@@H](O[C@H]1[C@H](O)[C@H]2O)O[C@@H]8CO)O[C@@H]7CO)O[C@@H]6CO)O[C@@H]5CO)O[C@@H]4CO)O[C@@H]3CO`, the “activity change, negative = inhibition” value is reported as -10.2% (inactive). For `CC(C)=CCC/C(C)=C\CO`, the Potency was “inactive”. With `C[C@]12CCC(=O)C=C1CC[C@@H]1[C@@H]2C(=O)C[C@@]2(C)[C@H]1CC[C@]2(O)C(=O)CO` the Potency was 11.9 µM (active). For `CCCCC/C=C/C=C/C=O`, the Potency was “inactive”. With `Cc1ccc(C)c(O)c1C` the Potency was “inactive”. In the case of `O=c1oc(=O)c2cc3c(=O)oc(=O)c3cc12`, the Potency is reported as “inactive”. `OC(CCl)CCl` was tested, and the Potency was “inactive”. For `O=C(OCc1ccccc1)c1ccccc1O`, the “activity change, negative = inhibition” value was -22.6% (inactive). For `S=C(NC1CCCCC1)NC1CCCCC1`, the Potency was 3.44 µM (active). `Cc1cc2nc3c(=O)[nH]c(=O)nc-3n(C[C@H](O)[C@H](O)[C@H](O)CO)c2cc1C` was tested, and the activity change, negative = inhibition was -6.9% [at 18.9 µM] (inactive). `C=CC(C)(CCC=C(C)C)OC(C)=O` (stereo not given) was tested, and the Potency was “inactive”. `CCCCCCCCCCCO` was tested, and the Potency was “inactive”. `c1ccc2c(c1)c1cccc3ccc4cccc2c4c31` was tested, and the Potency was “inactive”. `CCCCC(CC)COCC1CO1` (stereo not given) was tested, and the Potency was “inactive”. `COc1ccc(OC)c(C(O)CNC(=O)CN)c1` (stereo not given) was tested, and the Potency was “inactive”. In the case of `CCCCOCCOCCO`, the Potency is reported as “inactive”. With `OC1CCCCCCCCCCC1` the Potency was “inactive”. With `Cc1c(C(N)=O)cc([N+](=O)[O-])cc1[N+](=O)[O-]` the Potency was “inactive”. In the case of `CC(C)OC=O`, the “activity change, negative = inhibition” value is reported as -4.85% (inactive). For `c1cc(N(CC2CO2)CC2CO2)ccc1OCC1CO1` (stereo not given), the Potency was 48.6 µM (active). With `CC(C)OB(OC(C)C)OC(C)C` the Potency was “inactive”. With `CCC(C)(O)CCCC(C)C` (stereo not given) the Potency was “inactive”. For `CN(C)CCN(Cc1cccs1)c1ccccn1`, the Potency was “inactive”. In the case of `C=C(C)C(=O)OCCOC(=O)C(=C)C`, the Potency is reported as “inactive”. `Nc1ncnc2nc[nH]c12` was tested, and the Potency was “inactive”. With `O=C(COc1ccc(Cl)cc1)N1CCN(Cc2ccc3c(c2)OCO3)CC1` the Potency was 54.5 µM (active). For `O=P(O)(O)O`, the Potency was “inactive”. In the case of `CN(C)CCC=C1c2ccccc2CCc2ccccc21`, the Potency is reported as 54.5 µM (active). In the case of `COC(=O)c1ccccc1`, the Potency is reported as “inactive”. In the case of `CN(C)C(=N)N=C(N)N`, the Potency is reported as “inactive”. For `CCCC(=O)O`, the Potency was “inactive”. `CCCCC(CC)COP(=O)(OCC(CC)CCCC)OCC(CC)CCCC` (stereo not given) was tested, and the Potency was “inactive”. For `Cc1ccc(C(=O)c2cc(O)c(O)c([N+](=O)[O-])c2)cc1`, the Potency was 23.7 µM (active). With `O=CCc1ccccc1` the “activity change, negative = inhibition” value was 7.86% (inactive). For `CC(C)CC(C)(O)C#CC(C)(O)CC(C)C` (stereo not given), the “activity change, negative = inhibition” value was -16.3% (inactive). For `O=S(=O)(O)c1ccc(O)cc1`, the Potency was “inactive”. With `c1ccncc1` the Potency was “inactive”. In the case of `COc1cccc2c1C(=O)c1c(O)c3c(c(O)c1C2=O)C[C@@](O)(C(=O)CO)C[C@@H]3O[C@H]1C[C@H](N)[C@H](O)[C@H](C)O1`, the Potency is reported as 2.73 µM (active) and 9.44 µM (active).
Potency is read from the fitted curve at half-maximal effect.
